About 14,000 (4.5%) of roughly 310,000 compounds showed an effect of 50% or more. Effects have a minus sign here. The list comes from a sample in which strong results are over-represented; it also holds similar structures and randomly drawn compounds.
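Further: peak tail current of the secondary pulse compared with the same well before compound.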

The target of the assay is human ether-à-go-go-related gene (hERG) potassium channel (human, UniProt Q12809). The assay can be described thus: primary screen, population patch clamp on CHO cells stably expressing hERG; higher = less effect of the substance.
human ether-à-go-go-related gene (hERG) potassium channel, sequence (Q12809 whole entry, looked up): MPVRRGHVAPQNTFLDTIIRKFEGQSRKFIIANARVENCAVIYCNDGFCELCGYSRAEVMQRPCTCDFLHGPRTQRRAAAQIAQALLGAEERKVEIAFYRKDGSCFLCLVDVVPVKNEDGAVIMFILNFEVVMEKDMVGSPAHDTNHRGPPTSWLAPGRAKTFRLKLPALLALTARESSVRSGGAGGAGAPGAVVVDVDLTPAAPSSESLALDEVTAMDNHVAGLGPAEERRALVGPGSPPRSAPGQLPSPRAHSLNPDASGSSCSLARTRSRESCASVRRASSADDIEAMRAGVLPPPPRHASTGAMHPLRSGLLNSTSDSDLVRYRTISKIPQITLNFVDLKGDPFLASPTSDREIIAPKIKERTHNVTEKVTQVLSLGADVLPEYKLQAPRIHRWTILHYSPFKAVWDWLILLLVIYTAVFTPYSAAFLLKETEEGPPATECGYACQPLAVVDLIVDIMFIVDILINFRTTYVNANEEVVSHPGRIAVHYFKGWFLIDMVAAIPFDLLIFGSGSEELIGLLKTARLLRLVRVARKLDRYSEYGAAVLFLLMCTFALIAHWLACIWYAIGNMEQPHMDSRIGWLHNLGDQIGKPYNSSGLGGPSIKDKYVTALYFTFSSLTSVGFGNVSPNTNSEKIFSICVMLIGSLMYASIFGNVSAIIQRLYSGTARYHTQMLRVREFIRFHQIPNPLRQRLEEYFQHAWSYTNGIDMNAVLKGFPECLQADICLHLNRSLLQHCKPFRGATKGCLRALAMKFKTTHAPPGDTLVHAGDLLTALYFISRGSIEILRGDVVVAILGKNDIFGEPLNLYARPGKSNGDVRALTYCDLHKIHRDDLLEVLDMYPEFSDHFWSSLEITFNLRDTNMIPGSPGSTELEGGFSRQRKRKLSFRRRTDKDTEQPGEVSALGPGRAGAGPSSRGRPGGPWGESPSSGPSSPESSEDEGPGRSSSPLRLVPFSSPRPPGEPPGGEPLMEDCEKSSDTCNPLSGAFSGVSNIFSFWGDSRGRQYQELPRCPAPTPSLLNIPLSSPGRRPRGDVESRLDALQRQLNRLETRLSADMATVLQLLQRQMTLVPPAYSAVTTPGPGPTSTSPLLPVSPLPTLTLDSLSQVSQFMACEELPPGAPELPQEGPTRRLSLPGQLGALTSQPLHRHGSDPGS
Take `CC(=O)COc1ccc2c(-c3ccccc3)cc(=O)oc2c1`: the “hERG current change (%, negative = inhibition) at 10uM” value is -1.91%.
To `COc1ccc(OC)c(NC(=O)C(=O)NNC(=O)c2cccs2)c1` belongs 10.9%; to `O=C(CN1CCN(c2ccccc2)CC1)Nc1ccc(Oc2ccccc2)cc1`, 15.6%; to `Cc1ccc(C(=O)Nc2ccc(C)c(S(=O)(=O)Nc3ccccc3Cl)c2)s1`, -6.43%.
To `Cc1ccc(N2CCN(CCc3ccccc3)CC2)cc1` belongs -36.2%; to `COc1ccccc1N1CCN(C(=O)CCCn2c(=O)[nH]c3ccsc3c2=O)CC1`, 4.33%; to `CCC(C)[C@H](NC(=O)N1CCn2c1nc1ccccc12)C(=O)NCCc1ccccc1` (stereo partly drawn), -2.42%.
Next, `CN(C)CCOC(c1ccc(Cl)cc1)c1ccccn1.O=C(O)/C=C/C(=O)O` (stereo not drawn): -43%.
`O=C(c1cnsn1)N1CCC(CO)(Cc2ccc(Cl)cc2)CC1`: the “hERG current change (%, negative = inhibition) at 10uM” value was -43.7%.
Next, `CC1CCCC(C)N1C(=O)C1CC(c2ccc(F)cc2)=NO1` (stereo not drawn): -7.79%.
To `Fc1ccc(CN2CC[C@H]3C=CCc4cccc(c43)C2)cc1` belongs -30.2%.
To `Cc1nn(-c2ccc(F)cc2)c(C)c1CN1CCN(CCc2ccccc2)C(CCO)C1` (stereo not drawn) belongs -67.5%.
For `CCOc1ccc(C(=O)NC2CC3CCCC(C2)N3CC(C)C)cc1` (stereo not drawn), the “hERG current change (%, negative = inhibition) at 10uM” value is reported as -41.1%.
`Cc1cc(-c2nnc3n2N=C(c2ccccc2)CS3)n[nH]1`: the “hERG current change (%, negative = inhibition) at 10uM” value was -22.7%.
Next, `O=C(c1ccco1)N1CCN(C(=O)c2ccc(CS(=O)c3cccc(Cl)c3)o2)CC1` (stereo not drawn): -14%.
To `CC(C)COc1ccc(C(=O)OCC(=O)N(C)CC(=O)Nc2ccc(F)cc2)cc1` belongs 6.57%; to `CN1CCN(c2nc(-c3ccco3)cc(C(F)(F)F)n2)CC1`, -62.8%; to `Cc1cc(N2CCN(C)CC2)nc2ccc(NC(=O)c3ccccc3F)cc12`, -58.4%.
To `COCCCNCCCOc1ccc(C(C)(C)c2ccccc2)cc1.O=C(O)C(=O)O` belongs -19.9%; to `Oc1ccc2ccccc2c1C=Nc1ccc(N2CCOCC2)cc1`, 3.04%.
As for `CCc1ccc(NC(=O)C2CCN(S(=O)(=O)c3ccc4[nH]c(=O)ccc4c3)CC2)cc1`, the “hERG current change (%, negative = inhibition) at 10uM” value is listed as 3.6%.
To `CCn1c(=O)c(C(=O)NCCNCCO)c(O)c2ccccc21.Cl` belongs 5.89%; to `COc1ccccc1C(=O)NCCSCc1c(F)cccc1Cl`, -15.4%; to `CCn1c(-c2cc(OC)c(OC)c(OC)c2)n[nH]c1=S`, 12.1%.
Next, `Nc1nc(SCC(=O)Nc2ccccc2)nc2nc3c(cc12)CCCC3`: -1.5%; `Cc1c(CCOC(=O)C23CC4CC(CC(C)(C4)C2)C3)sc[n+]1CC(=O)c1ccccc1.[Br-]`: -26.7%; `c1ccc(CSc2ccc(-c3cccnc3)nn2)cc1`: -13.7%.
Regarding `O=C(Cn1cnc2ccccc2c1=O)NCCC(=O)Nc1ccc2c(c1)OCO2`, the “hERG current change (%, negative = inhibition) at 10uM” value is reported as 16.4%.
Regarding `Cc1ccc(C(=O)NCCN(C)C)cc1C`, the “hERG current change (%, negative = inhibition) at 10uM” value was 7.22%.
Next, `Cc1ccc(C(=O)N2CCN(c3nc4ccccc4n3C)CC2)cc1`: -70.3%; `CCN(CC)CCNC(=S)Nc1ccc2nc(N3CCN(CC)CC3)cc(C)c2c1`: 11.2%; `CC(=O)N1CCCc2cc(S(=O)(=O)N(CC(C)C)CC(C)C)ccc21`: -50.4%.
Next, `CCOc1ccc(Nc2oc(Cc3ccccc3)nc2C#N)cc1`: -1.96%.
Consider `COc1ccc(C2c3c(oc4ccc(Cl)cc4c3=O)C(=O)N2CCN2CCOCC2)cc1` (stereo not drawn), for which the “hERG current change (%, negative = inhibition) at 10uM” value is recorded as -81.2%.
To `COC(=O)c1ccc(NC(=O)CCN2CCN(CCC(=O)Nc3ccc(C(=O)OC)cc3)CC2)cc1` belongs -15.4%; to `O=C(OCCN1CCN(C2=NS(=O)(=O)c3ccccc32)CC1)c1cccc(Br)c1`, -68.6%.
In the case of `CCCCCNC(=O)c1ccc2c(c1)ncn2-c1ccc(OC)cc1`, the “hERG current change (%, negative = inhibition) at 10uM” value was -64%.
To `Cc1ccc(-n2nc3c(=O)n(C(C)C(=O)NCc4ccccc4Cl)nc(C)c3c2C)cc1` (stereo not drawn) belongs -35.5%; to `CN(Cc1cccs1)C(=O)c1ccc(S(=O)(=O)NCc2ccco2)cc1`, -54.2%; to `CCN1CCN(C(CNS(=O)(=O)c2ccc(OC)cc2)c2cccnc2)CC1` (stereo not drawn), -45.4%.
Next, `Br.CCn1c(=N)n(CC(=O)c2ccc(OC)c(OC)c2)c2ccccc21`: -13.7%.
To `CN1CCN(C(=O)/C=C/c2ccc(Cl)cc2)CC1` belongs -44.8%.
Consider `CN1CCN(CC(O)COCCOc2ccc(Br)cc2)CC1.Cl` (stereo not drawn), for which the “hERG current change (%, negative = inhibition) at 10uM” value is recorded as 10.4%.
In the case of `C/C(=N\NC(=O)c1ccc(Br)cc1)c1cccnc1`, the “hERG current change (%, negative = inhibition) at 10uM” value worked out at 5.22%.
On to `COc1ccc(N(C(=O)c2ccc3c(c2)OCO3)C2C=CS(=O)(=O)C2)c(OC)c1` (stereo not drawn), for which the “hERG current change (%, negative = inhibition) at 10uM” value is -22.3%.
Next, `Cc1cccc(Oc2cnn(C(C)(C)C)c(=O)c2Cl)c1`: -10%; `Cn1cc(P(=O)(N2CCOCC2)N2CCOCC2)cc1P(=S)(N1CCOCC1)N1CCOCC1`: 16.6%; `Cc1c(C(=O)N(Cc2ccco2)Cc2cccs2)oc2ccccc12`: -34.2%.
To `COc1ccc(/C(N)=N/OC(=O)CCCc2ccccc2)cc1` belongs -11.3%; to `CC(=O)NCCC(=O)N(Cc1ccccc1)c1nc2c(C)cccc2s1`, -57.4%; to `CN1CCN(C(=S)SCC(=O)Nc2ccc(Cl)cc2C(=O)c2ccccc2)CC1`, -29.8%.
Next, `C[C@H](NC(=O)N1CCC(Cc2ccccc2)CC1)C(=O)O`: 15.5%; `Cc1ccccc1NC(=O)NCCCN1CCN(c2ccccc2)CC1`: -50.7%; `OC(COc1ccc(OCc2ccccc2)cc1)CN1CCOCC1` (stereo not drawn): -17%.
Regarding `COCCCNC(=O)CCc1c(C)nc2c(c(C)nn2-c2ccc(C)cc2)c1C`, the “hERG current change (%, negative = inhibition) at 10uM” value is listed as -7.71%.
On to `CCc1c(C)nc2c(OC)cccc2c1Cl`, for which the “hERG current change (%, negative = inhibition) at 10uM” value is on record as -2.25%.
To `Cc1ccc(N2CC(C(=O)N3CCOCC3)CC2=O)cc1C` (stereo not drawn) belongs 6.52%; to `CC(C)Sc1nc2c(c(=O)[nH]c(=O)n2C)n1Cc1ccc(Cl)cc1`, -13.3%; to `Cc1ccc(C)c(OC(C)C(=O)Nc2nccs2)c1` (stereo not drawn), 3.8%.
To `Cl.NC(N)=NC(=O)c1nc(Cl)c(N)nc1N.O` belongs -0.314%.
Next, `CN1CCN(c2nc(-c3ccccc3)c3cc(Cl)ccc3n2)CC1`: -48.1%; `CCOC(=O)C1(Cc2ccccc2C)CCCN(S(=O)(=O)CC)C1` (stereo not drawn): 13.9%; `O=C(Nc1ccccc1Cl)N1CCN(c2ccc3nnc(-c4ccccc4)n3n2)CC1`: -73.5%.
With `O=c1c2ccccc2nc2n1C(CSCc1cccc(C(F)(F)F)c1)CS2` (stereo not drawn), the “hERG current change (%, negative = inhibition) at 10uM” value is reported as -23.4%.
Next, `COCCCNC(=O)CSC1=Nc2ccccc2C2=NC(c3ccccc3)C(=O)N12` (stereo not drawn): -22.2%.
As to `O=C(Cc1ccccc1)N1CCN(Cc2ccc(F)cc2)CC1.O=C(O)C(=O)O`, the “hERG current change (%, negative = inhibition) at 10uM” value is given as 2.38%.
To `CC(C(=O)Nc1cccc(S(=O)(=O)N2CCOCC2)c1)N1CCN(C)CC1` (stereo not drawn) belongs -5.23%; to `COC(=O)c1ccc(N2CCN(C)CC2)c([N+](=O)[O-])c1`, -63.4%; to `O=C(O/N=C1\CCCc2ccccc21)C1CC1`, 14.4%.
Turning to `CC(C)C(=O)NC(c1ccccc1Cl)c1c(O)ccc2ccccc12` (stereo not drawn), the “hERG current change (%, negative = inhibition) at 10uM” value is 7.79%.
With `O=C(CN(Cc1ccco1)C(=O)c1ccccc1F)Nc1ccccc1C(F)(F)F`, the “hERG current change (%, negative = inhibition) at 10uM” value was 2.3%.
With `COC(=O)c1sccc1-n1cccc1C(=O)C(=O)N1CCOCC1`, the “hERG current change (%, negative = inhibition) at 10uM” value is on record as -78.3%.
For the compound `CCOc1ccc(-n2ccnc2SCC(=O)N2CCCc3ccccc32)cc1`, the “hERG current change (%, negative = inhibition) at 10uM” value worked out at -13.7%.
To `CS(=O)(=O)c1ccc(NCCc2ccccn2)c([N+](=O)[O-])c1` belongs -22.7%.
Next, `C#CCNC(=O)[C@H](Cc1ccc(C(=O)c2ccccc2)cc1)NC(=O)OC(C)(C)C`: 19.5%; `O=C(COc1ccc([N+](=O)[O-])cc1)Nc1ccc(CN2CCOCC2)cc1`: -52.3%.
Next, `O=C(O)C(=O)O.O=[N+]([O-])c1cccc(OCCN2CCC(Cc3ccccc3)CC2)c1`: -71.1%; `COc1ccc(Cn2nnnc2CN2CCC(O)(c3ccc(F)cc3)CC2)cc1`: -14.5%; `CCOC(=O)c1c(CN(CC)CC)n(-c2ccccc2)c2ccc(O)cc12`: -66.7%.
Take `CC1(C)Cc2c(c(N3CCOCC3)nc3sc(C(N)=O)c(N)c23)CO1`: the “hERG current change (%, negative = inhibition) at 10uM” value was -5.66%.
To `Cl.Cn1nnnc1SCCNCc1ccccc1OCc1ccc(Cl)cc1` belongs -53.4%; to `CC(=O)Nc1ccc(C(=O)CSc2ncn(-c3ccccc3)n2)cc1`, 5.72%; to `CC(=O)Nc1ccc(C)cc1`, 12.2%.
For the compound `O=S(=O)(NCC(c1cccnc1)N1CCOCC1)c1ccc(Cl)cc1` (stereo not drawn), the “hERG current change (%, negative = inhibition) at 10uM” value is on record as 4.89%.

The values above are taken from paper PMC4336329 (PLoS ONE, 2015).
